About 79,000 compounds went through this panel and 15% of them were active in at least one assay; those are over-represented in the sample as a whole. Unmarked numbers belong to inactive results. Calls of active or inactive are those of the source. Rule as the data show it: active = growth inhibition above about 70%; inactive = the rest.

A short description of experiment [1]: NCI Yeast Anticancer Drug Screen. Data for the rad50 strain (AID 155).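 Also: 0% = growth of vehicle-only cultures of the same strain.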 Conditions: S. cerevisiae rad50 strain growth inhibition, hits give high values. The method, boiled down: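 A DNA repair-deficient yeast mutant serves as the test organism; compound-induced growth inhibition is calculated against vehicle-treated cells.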
Experiment [2] is described as follows: NCI Yeast Anticancer Drug Screen. Data for the mec2-1 strain (AID 157). Conditions: S. cerevisiae mec2-1 strain, hits give high values. The essentials: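 Vehicle-treated cultures served as reference for growth inhibition of compound-exposed mec2-1 yeast.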
A short description of experiment [3]: NCI Yeast Anticancer Drug Screen. Data for the sgs1 mgt1 strain (AID 161).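 Also: 0% = growth of cultures given vehicle only.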 The following applies: S. cerevisiae sgs1 mgt1 strain, hits give high values. The method, boiled down:
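Test agents were incubated with a DNA-repair-mutant yeast strain. Growth was then read and compared against vehicle-treated controls.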

A short description of experiment [4]: NCI Yeast Anticancer Drug Screen. Data for the cln2 rad14 strain (AID 165).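 Also: 0% = growth equal to vehicle treated cultures.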 The following applies: S. cerevisiae cln2 rad14 strain, hits give high values. The essentials: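 Each compound was tested on cln2 rad14 yeast. Inhibition of growth was calculated against vehicle-exposed controls.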
Experiment [5] is described as follows: NCI Yeast Anticancer Drug Screen. Data for the bub3 strain (AID 167). The following applies: S. cerevisiae bub3 mutant strain, hits give high values. The essentials: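 Inhibition values come from growth of compound-treated mutant yeast normalised to vehicle-treated controls.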
A short description of experiment [6]: NCI Yeast Anticancer Drug Screen. Data for the mlh1 rad18 strain (AID 175). Conditions: S. cerevisiae mlh1 rad18 strain growth inhibition, hits give high values. The method, boiled down: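 Vehicle-treated cultures served as the reference for growth inhibition in a yeast strain carrying DNA damage repair alterations exposed to each compound.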
Where [7] appears, read: at 5.0 µM (retest, dose inferred, filed as 0.5).
The mark [8] stands for this setting: at 50.0 µM (retest, dose inferred, filed as 5.0).

`CC1C=C(COC(=O)Nc2ccccc2)ON1c1ccccc1` (configuration not stated): the growth inhibition was -2% in experiment [1] (setting [7]); 97% (active) in experiment [1] (setting [8]); 98.2% (active) in experiment [1] (at 50.0 µM); -3% in experiment [2] (setting [7]); 96% (active) in experiment [2] (setting [8]); 98% (active) in experiment [2] (at 50.0 µM). Also, the growth inhibition in experiment [3] (setting [7]) was -2%; in experiment [3] (setting [8]) it was 97% (active); in experiment [3] (at 50.0 µM), 98.2% (active); in experiment [4] (setting [7]), -4%; in experiment [4] (setting [8]) it was 95% (active); in experiment [4] (at 50.0 µM) it was 98.3% (active). The growth inhibition in experiment [5] (setting [7]) was -8%; in experiment [5] (setting [8]), 93% (active); in experiment [5] (at 50.0 µM) it was 98.5% (active); in experiment [6] (setting [7]), -1%; in experiment [6] (setting [8]) it was 97% (active); in experiment [6] (at 50.0 µM) it was 97.8% (active).
As to `CC1N=C(Cc2ccccc2)SC1C` (configuration not stated), the growth inhibition in experiment [1] (setting [7]) was -2%; in experiment [1] (setting [8]) it was 81% (active); in experiment [1] (at 50.0 µM), 74.5% (active); in experiment [2] (setting [7]), -5%; in experiment [2] (setting [8]) it was 85% (active); in experiment [2] (at 50.0 µM) it was 86.1% (active). Moreover, the growth inhibition in experiment [3] (setting [7]) is 0%; in experiment [3] (setting [8]) it was 87% (active); in experiment [3] (at 50.0 µM), 86.8% (active); in experiment [4] (setting [7]) it was -9%; in experiment [4] (setting [8]) it was 85% (active); in experiment [4] (at 50.0 µM), 88% (active). Besides, the growth inhibition in experiment [5] (setting [7]) is 0%; in experiment [5] (setting [8]), 83% (active); in experiment [5] (at 50.0 µM), 88.3% (active); in experiment [6] (setting [7]) it was -1%; in experiment [6] (setting [8]), 84% (active); in experiment [6] (at 50.0 µM) it was 85.8% (active).
Consider `O=C(Nc1cccc(Br)c1)Oc1cccc2cccnc12`, for which the growth inhibition in experiment [1] (setting [7]) is 61%; in experiment [1] (setting [8]), 97% (active); in experiment [1] (at 50.0 µM), 85.7% (active); in experiment [2] (setting [7]) it was 65%; in experiment [2] (setting [8]), 99% (active); in experiment [2] (at 50.0 µM), 89.8% (active). The growth inhibition in experiment [3] (setting [7]) is 99% (active); in experiment [3] (setting [8]) it was 99% (active); in experiment [3] (at 50.0 µM) it was 85.3% (active); in experiment [4] (setting [7]) it was 76% (active); in experiment [4] (setting [8]), 99% (active); in experiment [4] (at 50.0 µM) it was 81.1% (active). The growth inhibition was 91% (active) in experiment [5] (setting [7]); 73% (active) in experiment [5] (setting [8]); 87.8% (active) in experiment [5] (at 50.0 µM); 64% in experiment [6] (setting [7]); 98% (active) in experiment [6] (setting [8]); 85% (active) in experiment [6] (at 50.0 µM).
Consider `N=C(N)SC1c2ccccc2-c2cc([N+](=O)[O-])ccc21` (configuration not stated), for which the growth inhibition is 29% in experiment [1] (setting [7]); 98% (active) in experiment [1] (setting [8]); 97.7% (active) in experiment [1] (at 50.0 µM); 13% in experiment [2] (setting [7]); 98% (active) in experiment [2] (setting [8]); 98.1% (active) in experiment [2] (at 50.0 µM). Moreover, the growth inhibition was 22% in experiment [3] (setting [7]); 98% (active) in experiment [3] (setting [8]); 98.6% (active) in experiment [3] (at 50.0 µM); 14% in experiment [4] (setting [7]); 98% (active) in experiment [4] (setting [8]); 97.8% (active) in experiment [4] (at 50.0 µM). In addition, the growth inhibition in experiment [5] (setting [7]) is 11%; in experiment [5] (setting [8]) it was 99% (active); in experiment [5] (at 50.0 µM), 98% (active); in experiment [6] (setting [7]), 17%; in experiment [6] (setting [8]) it was 99% (active); in experiment [6] (at 50.0 µM) it was 98.5% (active).
In the case of `CN(C)CC/C(=N\Nc1ccc(Cl)cc1)c1ccccc1`, the growth inhibition is 98% (active) in experiment [1] (setting [7]); 99% (active) in experiment [1] (setting [8]); 99.2% (active) in experiment [1] (at 50.0 µM); 100% (active) in experiment [2] (setting [7]); 99% (active) in experiment [2] (setting [8]); 98.8% (active) in experiment [2] (at 50.0 µM). Moreover, the growth inhibition is 100% (active) in experiment [3] (setting [7]); 99% (active) in experiment [3] (setting [8]); 99% (active) in experiment [3] (at 50.0 µM); 96% (active) in experiment [4] (setting [7]); 99% (active) in experiment [4] (setting [8]); 95.9% (active) in experiment [4] (at 50.0 µM). Besides, the growth inhibition was 98% (active) in experiment [5] (setting [7]); 99% (active) in experiment [5] (setting [8]); 99.6% (active) in experiment [5] (at 50.0 µM); 99% (active) in experiment [6] (setting [7]); 99% (active) in experiment [6] (setting [8]); 98.7% (active) in experiment [6] (at 50.0 µM).
`CN(C)C1CCC(N=Nc2cc([N+](=O)[O-])ccc2C(=O)O)CC1` (configuration not stated): the growth inhibition is -7% in experiment [1] (setting [7]); 55% in experiment [1] (setting [8]); 86.2% (active) in experiment [1] (at 50.0 µM); 7% in experiment [2] (setting [7]); 23% in experiment [2] (setting [8]); 56.7% in experiment [2] (at 50.0 µM). The growth inhibition in experiment [3] (setting [7]) is -2%; in experiment [3] (setting [8]), 49%; in experiment [3] (at 50.0 µM), 83.6% (active); in experiment [4] (setting [7]), 1%; in experiment [4] (setting [8]), 18%; in experiment [4] (at 50.0 µM) it was 15.6%. Besides, the growth inhibition was 7% in experiment [5] (setting [7]); 87% (active) in experiment [5] (setting [8]); 94.3% (active) in experiment [5] (at 50.0 µM); -1% in experiment [6] (setting [7]); 61% in experiment [6] (setting [8]); 84.9% (active) in experiment [6] (at 50.0 µM).
On to `C/C(=N\NC(=S)N(C)C1CCCCC1)c1ccc2ccccc2n1`, for which the growth inhibition in experiment [1] (setting [7]) is 18%; in experiment [1] (setting [8]), 88% (active); in experiment [1] (at 50.0 µM), 83.2% (active); in experiment [2] (setting [7]), 28%; in experiment [2] (setting [8]) it was 97% (active); in experiment [2] (at 50.0 µM), 80.2% (active). Also, the growth inhibition in experiment [3] (setting [7]) was 28%; in experiment [3] (setting [8]), 93% (active); in experiment [3] (at 50.0 µM), 81.8% (active); in experiment [4] (setting [7]), 33%; in experiment [4] (setting [8]) it was 88% (active); in experiment [4] (at 50.0 µM), 84% (active). The growth inhibition in experiment [5] (setting [7]) was 33%; in experiment [5] (setting [8]) it was 96% (active); in experiment [5] (at 50.0 µM), 76.9% (active); in experiment [6] (setting [7]) it was 19%; in experiment [6] (setting [8]), 97% (active); in experiment [6] (at 50.0 µM), 89.2% (active).
As to `COC(O)C(=O)c1c2c(cc3c1CC1(Cc4cc5c(cc4C1)CCC5)C3)CCC2` (configuration not stated), the growth inhibition is 69% in experiment [1] (setting [7]); 98% (active) in experiment [1] (setting [8]); 69% in experiment [1] (at 50.0 µM); 99% (active) in experiment [2] (setting [7]); 99% (active) in experiment [2] (setting [8]); 80.5% (active) in experiment [2] (at 50.0 µM). In addition, the growth inhibition in experiment [3] (setting [7]) is 94% (active); in experiment [3] (setting [8]), 98% (active); in experiment [3] (at 50.0 µM) it was 83.2% (active); in experiment [4] (setting [7]), 99% (active); in experiment [4] (setting [8]), 98% (active); in experiment [4] (at 50.0 µM), 87.6% (active). Moreover, the growth inhibition is 99% (active) in experiment [5] (setting [7]); 98% (active) in experiment [5] (setting [8]); 88.5% (active) in experiment [5] (at 50.0 µM); 99% (active) in experiment [6] (setting [7]); 98% (active) in experiment [6] (setting [8]); 90.5% (active) in experiment [6] (at 50.0 µM).
On to `CN(C)CC1Cc2ccsc2C1=O` (configuration not stated), for which the growth inhibition in experiment [1] (setting [7]) is 0%; in experiment [1] (setting [8]) it was 85% (active); in experiment [1] (at 50.0 µM), 99% (active); in experiment [2] (setting [7]) it was 5%; in experiment [2] (setting [8]), 75% (active); in experiment [2] (at 50.0 µM), 99.5% (active). Besides, the growth inhibition in experiment [3] (setting [7]) was 3%; in experiment [3] (setting [8]), 54%; in experiment [3] (at 50.0 µM), 99.4% (active); in experiment [4] (setting [7]), 1%; in experiment [4] (setting [8]), 76% (active); in experiment [4] (at 50.0 µM) it was 99.5% (active). Also, the growth inhibition was 0% in experiment [5] (setting [7]); 88% (active) in experiment [5] (setting [8]); 99.3% (active) in experiment [5] (at 50.0 µM); 0% in experiment [6] (setting [7]); 93% (active) in experiment [6] (setting [8]); 99.2% (active) in experiment [6] (at 50.0 µM).

The record behind these values is PubChem BioAssay (NCI).
